Laboratory results: PubChem BioAssay AID574 (The Scripps Research Institute Molecular Screening Center, 2007)
In all, about 65,000 compounds went through this assay and about 450 (0.69%) were called active.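 The calls were made as follows: active = activation above a set limit, the screen-wide mean activation plus 3 SD (cut at about 8.5% in these data); inactive = the rest.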 What follows is part of a selection rich in actives, with near analogues and random picks from the rest. Where a SMILES comes first, the peptide text is derived from it. The star is where a group is joined. Bz = O=C(c1ccccc1)*

These molecules were tested against 5-hydroxytryptamine receptor 1E (Homo sapiens) (UniProt P28566) (assay: activation of human serotonin 5HT1E receptor – cell-based, HTS, primary screen (AID 574;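 also: 100% = positive control agonist at 1 µM giving full maximal response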)). Conditions: CHO 5-HT1E Ga15 NFAT-bla reporter, FRET; at 6 µM; stronger effect = higher value; 0% DMSO wells, 100% control agonist wells.
Chain of 5-hydroxytryptamine receptor 1E (Homo sapiens) (P28566 whole entry, looked up): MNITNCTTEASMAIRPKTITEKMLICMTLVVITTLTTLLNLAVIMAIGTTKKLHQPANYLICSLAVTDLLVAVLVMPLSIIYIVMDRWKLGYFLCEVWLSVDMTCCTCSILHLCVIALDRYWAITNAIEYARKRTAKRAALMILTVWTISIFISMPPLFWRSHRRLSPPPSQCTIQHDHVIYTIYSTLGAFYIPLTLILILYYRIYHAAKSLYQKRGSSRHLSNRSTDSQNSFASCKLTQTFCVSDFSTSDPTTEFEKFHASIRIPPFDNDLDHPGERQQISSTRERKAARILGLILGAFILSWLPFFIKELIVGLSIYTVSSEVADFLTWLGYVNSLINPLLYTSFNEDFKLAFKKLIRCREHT

activation, active:
N#Cc1nc(Cc2cccc3ccccc23)oc1NCc1ccc2c(c1)OCO2 10.4%, CCc1c(C)sc(NC(=O)OC)c1C(=O)N1CCOCC1 14.2%, CCN(CC)C(=O)CCC(=O)Nc1ccc(C(=O)OC)cc1 20.5%, CCOc1cc(NC(=O)c2ccco2)c(OCC)cc1NC(=O)COc1ccccc1 9.5%, Cn1c(C(=O)NCCCN2CCN(c3cccc(Cl)c3)CC2)cc2c(=O)n(C)c3ccccc3c21 14.6%, C=CCC(NCCCO)c1cccc(OC)c1OC (stereo not drawn) 10.3%

activation, inactive:
CN1CCN(Cc2c(O)ccc3c2oc(=O)c2ccccc23)CC1 -1.2%, O=C(NC1(C(F)(F)F)N=C2SCCN2C1=O)c1ccco1 (stereo not drawn) -0.1%, C=CCn1c(N)c(S(=O)(=O)c2cccs2)c2nc3ccccc3nc21 0.2%, Cn1c(=O)cc(OCCCC(=O)N2CCN(Cc3ccc4c(c3)OCO4)CC2)c2ccccc21 0.8%, COc1cccc(OCCOc2cccc(/C=N/n3cnnc3)c2)c1 -0.3%, Cc1cc(=O)[nH]c(SCC(N)=O)c1C#N 0.8%, C=CCn1c(COc2ccccc2)nnc1SCC(=O)NCC(=O)OCC -0.3%, CC1CN(c2cc(=O)n(Cc3ccc(F)cc3)c(=O)[nH]2)CC(C)O1 (stereo not drawn) 0.8%, CCN(Cc1ccccc1)C(=O)CSc1nc(C)cc2c1C(=O)OC2 -0.3%, CCOc1ccc(-c2nnn(CC(=O)N3CCN(c4ccc(OC)cc4)CC3)n2)cc1OCC -1.1%, O=C(Nc1nnc(-c2ccc(Cl)cc2)o1)c1ccccc1Br -0.9%, COc1ccc(C(=O)n2nc(-c3ccc(C)cc3)nc2N)cc1OC 0%, Cc1cc(=O)n(C)c(=O)n1CCCNc1ccccc1 -0.1%, COc1ccccc1C(=O)C(O)c1ccccc1OC (stereo not drawn) -0.2%, CCc1nnc(NC(=O)CSc2nc3c(c(=O)n2-c2ccccc2OC)SCC3)s1 -0.6%, Cc1cccc(NC(=O)CSc2nnc(CCCCCNC(=O)OC(C)(C)C)o2)c1C -1.3%, CCCCN(C)C(=O)c1ccc2c(c1)N(CC)C(=O)c1ccccc1S2(=O)=O -1.1%, COCCCNC(=O)C1CC(=O)N(c2ccc(C)cc2)C1 (stereo not drawn) -1.2%, CCC(=O)Nc1nc(OC)cc(OC)n1 -0.6%, O=C(Nc1ccc(Oc2ccccc2)cc1)c1ccco1 0.3%, CCOc1ccc(Cn2c(SCCCCC#N)nc3c2c(=O)n(C)c(=O)n3C)cc1OCC 0.1%, COC(=O)c1ccc(CSc2nc3ccccc3c(=O)n2-c2cccc(OC)c2)o1 1.3%, COc1ccccc1CNC(=O)Cn1cc2c(n1)CCCC2 -0.6%, NS(=O)(=O)c1cc2c(cc1Cl)NC(C(Cl)Cl)NS2(=O)=O (stereo not drawn) -0.1%, CCOC(=O)Cn1c2c(c(-c3ccccc3OC)cc1=O)CCCC2 -0.4%, CCOC(=O)CCc1c(C)c(C#N)c2[nH]c3ccccc3n2c1=O -0.2%, Cc1cc(=O)n2nc(N3CCCC(C(=O)N4CCN(C)CC4)C3)sc2n1 (stereo not drawn) 0%, O=c1nc(N2CCOCC2)nc2n1CCO2 0.6%, CCOc1ccc2nc(NC(=O)CSc3nc4c(c(=O)n(C)c(=O)n4C)n3CC)sc2c1 -0.3%, Cc1ccc(F)cc1NC(=O)c1ccc2c(c1)OCO2 -0.9%, N#Cc1nc(Cc2ccccc2)oc1NCCc1ccccc1 -0.8%, Cc1ccc(C(=O)COc2cccc(NC(=O)c3ccco3)c2)cc1 0.2%, CCCOc1ccccc1C(=O)NCCCC(=O)O 0%, CC(C)OCCCNC(=O)CNC(=O)c1cccs1 1.3%, CN(C)CCNC(CC(=O)Nc1ccc(Cl)c(Cl)c1)C(=O)O (stereo not drawn) 0.3%, Cc1cc(=O)oc(C)c1C(=O)NCc1ccc(F)cc1 -0.2%, O=C(Nc1ccccc1C(=O)N1CCOCC1)C1CCC(=O)N1C1CCCC1 (stereo not drawn) 0.6%, CCOC(=O)c1sc(NC(=O)CCN2CCOCC2)c(C(=O)OCC)c1C -0.8%, CC(=O)Nc1cccc(Oc2cc(C#N)c(C#N)cc2N2CCOCC2)c1 -0.6%, CCOC(=O)c1cc2c(n(-c3ccc(C)cc3)c1=O)CCCC2=O 0.8%, O=C(Nc1c(-c2ccccc2)nc2c(Br)cc(Br)cn12)c1ccco1 -0.3%, O=C(Nc1ccccc1C(F)(F)F)c1cc(-c2ccc(O)cc2)on1 0.1%, CN(C)CCCn1c(N)c(C#N)c2nc(C#N)c(C#N)nc21 3.5%, COc1ccc(S(=O)(=O)Nc2ccc(S(=O)(=O)N3CCCCC3)cc2)cc1OC 0.4%, COc1ccc(C(=O)Nc2cccnc2)cc1C(=O)Nc1cccnc1 0.1%, CC(C)OC(=O)CN1C(=O)c2ccccc2C1=O 0.5%, Cc1cc(C(=O)OCC(=O)c2c(N)n(C)c(=O)n(C)c2=O)c(C)o1 0.7%, CC(C)Cn1c(CCC(=O)O)ccc1-c1cccs1 0.6%, Cc1ccc(S(=O)(=O)N2C3C=CC(C3)C2C(=O)O)cc1 (stereo not drawn) -0.4%, O=C(CS(=O)(=O)Cc1ccccc1)Nc1cccnc1 1.1%, COc1cccc(OC)c1C(=O)Nc1nnc(C(C)C)s1 -0.1%, O=C(NC(Cc1ccccc1)C(=O)N1CCCC1C(=O)O)c1ccccc1 (stereo not drawn) (Bz-Phe-Pro-OH; configuration not given here) -0.4%, CC(=O)OCc1cc(=O)n(C)c(=O)n1C -1.2%, CCn1c(Cc2ccccc2)nnc1SCc1nc2ccccc2c(=O)[nH]1 -0.1%, COc1ccc(CC(=O)n2nc(-c3cccnc3)nc2N)cc1 0.2%, O=C(OC1CCOC1=O)c1ccc(-c2nc3ccccc3s2)s1 (stereo not drawn) -0.6%, Cc1nc2ccccc2c2oc(C(=O)NCCCN3CCC(C)CC3)cc12 -0.7%, CC(=O)N1CCN(c2cccc(C)c2C)CC1 0.3%, CCOC(=O)c1sc(N(Cc2ccccc2)C(=O)CN2C(=O)CN(C)C2=O)nc1C 0.8%, CCN(CCCNC(=O)C1CCN(S(=O)(=O)c2cnc[nH]2)CC1)c1ccccc1 -0.1%, CCCN1C(=O)C(NC(C)=O)c2cc(OC)ccc21 (stereo not drawn) 0.7%, Cc1oc(-c2cccc(Cl)c2)[n+]([O-])c1C 0.2%, Cc1nc(NC(CC(C)C)C(=O)O)c2nc(C)oc2n1 (stereo not drawn) -1.1%, CCN1C(=O)CS/C1=N\c1nccs1 -0.1%, COc1cccc(C(CC(=O)NCCN2CCOCC2)NS(=O)(=O)c2ccc(C)cc2)c1OC (stereo not drawn) 0.5%, O=C(NC1CCCCC1)C1CCCN(S(=O)(=O)c2cccs2)C1 (stereo not drawn) -0.4%, CCCC1C(c2ccccc2)C(C#N)(C#N)C2(C#N)CC1(N)NC2=O (stereo not drawn) 0.5%, O=C(CCS(=O)(=O)Cc1ccccc1F)NCCCN1CCCCC1 -1.2%, Cc1nnc(SCc2ccc(C(=O)c3ccc(Cl)cc3)o2)n1-c1ccccc1 0.9%, CC1=C(C(=O)OC2CCCCC2)C(c2cccnc2)n2ncnc2N1 (stereo not drawn) -0.4%, CC(=O)c1cccc(NC(=O)N2CCCC2C(=O)NCCC(C)C)c1 (stereo not drawn) -0.1%, CC1CCCC(C)N1CCCNC(=O)c1cc2c(=O)n(C)c3ccccc3c2n1C (stereo not drawn) 0.8%, Cc1cc(C)nc(SCc2nnc(SCC(=O)Nc3ncc(C)s3)n2Cc2ccco2)n1 0.8%, O=C(CN1CCN(CC(=O)Nc2ccc3c(c2)OCO3)CC1)Nc1ccc(F)cc1 -0.7%, N#Cc1c(/N=C/N2CCCC2)oc(-c2ccccc2)c1-c1ccccc1 0.2%, CCC1CCCCN1CCNS(=O)(=O)c1ccc2c(c1)CCN2C(C)=O (stereo not drawn) -0.3%, Cc1ccc(CCn2c3c(c4ccccc42)CN(C)CC3)cn1 0.2%, Cc1c(CN2CCC(C)CC2)c(=O)n(-c2ccccc2)n1C -0.1%, CCCCOc1ccccc1/C=c1/sc2nc(-c3oc4ccccc4c3C)nn2c1=O 0.1%, O=C(CC(NCCN1CCOCC1)C(=O)O)Nc1cccc(Cl)c1 (stereo not drawn) -1.2%, CN(C(=O)C1CCOC1)c1nnc(-c2cccnc2)s1 (stereo not drawn) -1.1%, CCC(C)Sc1nc2c(c(=O)[nH]c(=O)n2C)n1CC(O)COc1cccc2ccccc12 (stereo not drawn) 1.1%, O=C(Nc1c(Cl)cccc1Cl)C1CCC1 0.5%, COc1ccccc1C(=O)N1CCN=C1SCc1cccnc1 -0.4%, O=C(Nc1ccccc1)Nc1ccccc1C(=O)NCc1ccco1 -0.6%, Cc1ccc(-n2nc3c(c2NC(=O)c2ccc4c(c2)OCO4)CSC3)c(C)c1 -0.1%, CC(C)=C(NC(=O)c1ccco1)C(=O)NCCc1nc2ccccc2[nH]1 1.5%
